From PubChem BioAssay (EPA / NIEHS)
The source made the active and inactive calls. The calls were made as follows: active = hit-call score of the fitted dose curve at least 0.9, where 1 is the maximum; inactive = score below 0.9.

How the values were obtained:
Details in all cases: mRNA level, 48 h; actives raise or lower the signal
CYP4A11 (gene 1579) = test: LTEA_HepaRG_CYP4A11: Life Technologies and Expression Analysis (LTEA) Assay for CYP4A11 using HepaRG (AID 2283486)
Summary of the method: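 HepaRG, 48 h chem exposure, 8 conc (100 uM top, half-log), 0.5% DMSO vehicle; qRT-PCR readout, housekeeping-gene normalized; bidirectional curve fit vs DMSO baseline.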

[1] = read-out: Cytochrome P450 3A4 (Homo sapiens) (UniProt P08684); test: LTEA_HepaRG_CYP3A4: Life Technologies and Expression Analysis (LTEA) Assay for CYP3A4 using HepaRG (AID 2283487)
Summary of the method: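 Differentiated HepaRG cells in serum-free induction medium exposed in duplicate for 48 h to 8 half-log concentrations up to 100 uM in 0.5% DMSO. CYP3A4 mRNA measured by qRT-PCR normalized to ACTB, GAPDH and POLR2A; bidirectional fit versus DMSO.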

[2] = read-out: DNA damage-inducible transcript 3 (DDIT3), DDIT3 (gene 1649); test: LTEA_HepaRG_DDIT3: Life Technologies and Expression Analysis (LTEA) Assay for DNA damage-inducible transcript 3 (DDIT3) using HepaRG (AID 2283488)
Summary of the method: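 Differentiated human HepaRG cells in serum-free induction medium were exposed in duplicate for 48 h to 8 concentrations (top 100 uM, half-log steps, 0.5% DMSO). DDIT3 mRNA measured by TaqMan qRT-PCR, normalized to ACTB/GAPDH/POLR2A; bidirectional fit versus DMSO.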

[3] = read-out: Pro-epidermal growth factor (Homo sapiens) (UniProt P01133); test: LTEA_HepaRG_EGF: Life Technologies and Expression Analysis (LTEA) Assay for Epidermal growth factor (EGF) using HepaRG (AID 2283489)
Summary of the method: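 HepaRG, 48 h dosing, 100 uM top, half-log x8, 0.5% DMSO. Readout: TaqMan qRT-PCR (Fluidigm array), housekeeping-normalized. Gain or loss of signal fit vs DMSO.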

[4] = read-out: Early growth response protein 1 (EGR1) transcription factor, EGR1 (gene 1958); test: LTEA_HepaRG_EGR1: Life Technologies and Expression Analysis (LTEA) Assay for Early growth response protein 1 (EGR1) transcription factor using HepaRG (AID 2283490)
Summary of the method: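 Differentiated HepaRG cells in serum-free induction medium exposed 48 hours, duplicate, to 8 half-log concentrations up to 100 uM in 0.5% DMSO. EGR1 mRNA measured by TaqMan qRT-PCR, normalized to ACTB, GAPDH, POLR2A; bidirectional fit versus DMSO.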

[5] = read-out: Ezrin (EZR), EZR (gene 7430); test: LTEA_HepaRG_EZR: Life Technologies and Expression Analysis (LTEA) Assay for Ezrin (EZR) using HepaRG (AID 2283491)
Summary of the method: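 Differentiated human HepaRG cells, 48 h after plating, were exposed in serum-free induction medium for 48 hours to eight half-log concentrations up to 100 uM in 0.5% DMSO. EZR mRNA was measured by TaqMan qRT-PCR, normalized to ACTB, GAPDH and POLR2A, and fitted bidirectionally against DMSO.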

[6] = read-out: Cytochrome P450 3A7 (Homo sapiens) (UniProt P24462); test: LTEA_HepaRG_CYP3A7: Life Technologies and Expression Analysis (LTEA) Assay for CYP3A7 using HepaRG (AID 2283492)
Summary of the method: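 Human HepaRG liver cells, 48 h post-plating, switched to serum-free induction medium and exposed in duplicate for 48 h. Dosing: 100 uM top, half-log dilutions, 8 points, 0.5% DMSO vehicle. Read-out: CYP3A7 mRNA, gain or loss fitted against DMSO baseline.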

CYP3A5 (gene 1577) = test: LTEA_HepaRG_CYP3A5: Life Technologies and Expression Analysis (LTEA) Assay for CYP3A5 using HepaRG (AID 2283493)
Summary of the method: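 Differentiated HepaRG cells in serum-free induction medium were dosed 48 h with test chemicals (8-point half-log series, top 100 uM, 0.5% DMSO, duplicate). CYP3A5 mRNA measured by qRT-PCR, normalized to ACTB, GAPDH, POLR2A; bidirectional fit versus DMSO.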

[7] = read-out: Fatty Acid-Binding Protein 1 (FABP1), FABP1 (gene 2168); test: LTEA_HepaRG_FABP1: Life Technologies and Expression Analysis (LTEA) Assay for Fatty Acid-Binding Protein 1 (FABP1) using HepaRG (AID 2283494)
Summary of the method: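 Differentiated human HepaRG cells exposed 48 h in serum-free induction medium to eight half-log concentrations up to 100 uM (0.5% DMSO), duplicate. FABP1 mRNA by qRT-PCR, normalised to ACTB, GAPDH, POLR2A; bidirectional fitting against DMSO.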

[8] = read-out: Cytochrome P450 4A22 (Homo sapiens) (UniProt Q5TCH4); test: LTEA_HepaRG_CYP4A22: Life Technologies and Expression Analysis (LTEA) Assay for Cytochrome P450 4A22 (CYP4A22) using HepaRG (AID 2283495)
Summary of the method: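 Readout is CYP4A22 transcript induction or loss, quantified by qRT-PCR and normalized to ACTB, GAPDH and POLR2A. Human HepaRG cells receive test chemicals for 48 h at eight half-log concentrations from 100 uM in 0.5% DMSO.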

[9] = read-out: Cytochrome P450 7A1 (Homo sapiens) (UniProt P22680); test: LTEA_HepaRG_CYP7A1: Life Technologies and Expression Analysis (LTEA) Assay for Cytochrome P450 7A1 (CYP7A1) using HepaRG (AID 2283496)
Summary of the method: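 Gene expression endpoint in human HepaRG liver cells treated for 48 h with test chemicals (up to 100 uM, 0.5% DMSO). Values come from bidirectional concentration-response fitting versus DMSO.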

[10] = read-out: Glutathione S-Transferase (GSTA2), GSTA2 (gene 2939); test: LTEA_HepaRG_GSTA2: Life Technologies and Expression Analysis (LTEA) Assay for Glutathione S-Transferase (GSTA2) using HepaRG (AID 2283497)
Summary of the method: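 Differentiated human HepaRG cells were exposed in duplicate for 48 h in serum-free induction medium, 8 points from 100 uM top in half-log steps, 0.5% DMSO. GSTA2 mRNA was measured by TaqMan qRT-PCR, normalized to ACTB, GAPDH and POLR2A; bidirectional fit versus DMSO.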

[11] = read-out: Glutamate-cysteine ligase catalytic (GCLC), GCLC (gene 2729); test: LTEA_HepaRG_GCLC: Life Technologies and Expression Analysis (LTEA) Assay for Glutamate-cysteine ligase catalytic (GCLC) using HepaRG (AID 2283498)
Summary of the method: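 Differentiated HepaRG cells exposed 48 h in serum-free induction medium, eight-point half-log series topping at 100 uM in 0.5% DMSO, duplicates. GCLC mRNA by qRT-PCR normalized to ACTB, GAPDH and POLR2A, fitted bidirectionally versus DMSO.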

[12] = read-out: growth arrest and DNA damage 45 (GADD45G), GADD45G (gene 10912); test: LTEA_HepaRG_GADD45G: Life Technologies and Expression Analysis (LTEA) Assay for growth arrest and DNA damage 45 (GADD45G) using HepaRG (AID 2283499)
Summary of the method: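 Gain or loss of GADD45G mRNA, quantified by TaqMan qRT-PCR against three housekeeping genes, is fitted in both directions relative to 0.5% DMSO. Human HepaRG cultures receive test chemical for 48 h at up to 100 uM.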

[13] = read-out: Glutamate-cysteine ligase regulatory (GCLM), GCLM (gene 2730); test: LTEA_HepaRG_GCLM: Life Technologies and Expression Analysis (LTEA) Assay for Glutamate-cysteine ligase regulatory (GCLM) using HepaRG (AID 2283500)
Summary of the method: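 Differentiated human HepaRG cells exposed 48 h in serum-free induction medium to 8-point half-log concentrations (top 100 uM, 0.5% DMSO), in duplicate. GCLM mRNA quantified by qRT-PCR, normalized to ACTB, GAPDH, POLR2A; bidirectional fitting versus DMSO.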

[14] = read-out: Glutathione S-transferase M3 (GSTM3), GSTM3 (gene 2947); test: LTEA_HepaRG_GSTM3: Life Technologies and Expression Analysis (LTEA) Assay for Glutathione S-transferase M3 (GSTM3) using HepaRG (AID 2283501)
Summary of the method: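 HepaRG, plated 48 h, then serum-free induction medium; test chemical 48 h, duplicate; 100 uM top, half-log x8, 0.5% DMSO. Read-out: GSTM3 mRNA (TaqMan qRT-PCR, Fluidigm array). Bidirectional fit vs DMSO.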

[15] = read-out: Heat shock 70 kDa protein 1 (HSPA1A), gene 3303; test: LTEA_HepaRG_HSPA1A: Life Technologies and Expression Analysis (LTEA) Assay for Heat shock 70 kDa protein 1 (HSPA1A) using HepaRG (AID 2283502)
Summary of the method: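 Differentiated human HepaRG cells in serum-free induction medium were exposed in duplicate for 48 h to eight concentrations (top 100 uM, half-log steps, 0.5% DMSO). HSPA1A mRNA was quantified by qRT-PCR, normalized to ACTB, GAPDH and POLR2A, and fitted bidirectionally against DMSO.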

[16] = read-out: Hypoxia-inducible factor 1-alpha (Homo sapiens) (UniProt Q16665); test: LTEA_HepaRG_HIF1A: Life Technologies and Expression Analysis (LTEA) Assay for Hypoxia-inducible factor 1 (HIF1A) Trancription factor using HepaRG (AID 2283503)
Summary of the method: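 HepaRG, 48 h exposure, 8-pt half-log series from 100 uM, 0.5% DMSO vehicle, duplicates. Readout: HIF1A transcript by qRT-PCR (Fluidigm array), housekeeping-normalised. Bidirectional curve fit vs DMSO baseline.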

[17] = read-out: 3-Hydroxy-3-Methylglutaryl-CoA Synthase 2 (HMGCS2), HMGCS2 (gene 3158); test: LTEA_HepaRG_HMGCS2: Life Technologies and Expression Analysis (LTEA) Assay for 3-Hydroxy-3-Methylglutaryl-CoA Synthase 2 (HMGCS2) using HepaRG (AID 2283504)
Summary of the method: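 HepaRG, plated 48 h then switched to serum-free induction media; cmpd 8-pt, max 100 uM, 1/2-log, 0.5% DMSO, n=2, 48 h. HMGCS2 mRNA by Fluidigm TaqMan qRT-PCR, ACTB/GAPDH/POLR2A norm; bidirectional fit vs DMSO.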

HGF (gene 3082) = test: LTEA_HepaRG_HGF: Life Technologies and Expression Analysis (LTEA) Assay for Hepatocyte Growth Facto (HGF) using HepaRG (AID 2283505)
Summary of the method: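 Read-out is HGF transcript level by qRT-PCR, normalized to three housekeeping genes, fitted bidirectionally against 0.5% DMSO vehicle. Human HepaRG cells received test chemicals for 48 h at up to 100 uM.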

Measured: AC50

Sequence of Cytochrome P450 3A4 (Homo sapiens) (P08684 whole entry, looked up): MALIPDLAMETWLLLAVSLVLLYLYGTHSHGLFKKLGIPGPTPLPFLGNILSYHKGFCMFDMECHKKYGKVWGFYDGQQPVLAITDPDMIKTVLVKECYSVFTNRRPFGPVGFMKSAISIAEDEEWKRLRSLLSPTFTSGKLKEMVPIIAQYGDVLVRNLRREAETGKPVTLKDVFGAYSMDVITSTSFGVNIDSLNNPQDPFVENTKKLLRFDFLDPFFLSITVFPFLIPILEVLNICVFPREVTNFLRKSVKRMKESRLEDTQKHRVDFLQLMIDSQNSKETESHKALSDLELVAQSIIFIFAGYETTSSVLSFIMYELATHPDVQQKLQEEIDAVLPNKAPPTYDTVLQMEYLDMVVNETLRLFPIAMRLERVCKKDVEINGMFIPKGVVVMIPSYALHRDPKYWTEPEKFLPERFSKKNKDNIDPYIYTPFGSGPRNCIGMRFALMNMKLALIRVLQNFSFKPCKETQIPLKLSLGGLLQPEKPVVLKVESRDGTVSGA
Sequence of Cytochrome P450 3A7 (Homo sapiens) (P24462 whole entry, looked up): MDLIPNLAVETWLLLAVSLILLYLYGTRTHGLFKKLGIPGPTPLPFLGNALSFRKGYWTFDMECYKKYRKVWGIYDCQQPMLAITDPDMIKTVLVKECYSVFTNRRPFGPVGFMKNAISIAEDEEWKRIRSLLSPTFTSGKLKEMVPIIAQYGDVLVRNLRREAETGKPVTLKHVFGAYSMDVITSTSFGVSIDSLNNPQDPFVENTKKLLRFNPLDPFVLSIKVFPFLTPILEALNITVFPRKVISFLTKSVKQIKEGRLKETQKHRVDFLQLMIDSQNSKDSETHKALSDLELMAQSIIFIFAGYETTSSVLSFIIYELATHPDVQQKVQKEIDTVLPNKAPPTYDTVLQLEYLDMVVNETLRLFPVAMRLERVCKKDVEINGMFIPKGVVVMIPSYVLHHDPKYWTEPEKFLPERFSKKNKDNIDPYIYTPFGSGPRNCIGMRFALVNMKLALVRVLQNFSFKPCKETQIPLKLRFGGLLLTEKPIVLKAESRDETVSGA
Sequence of Hypoxia-inducible factor 1-alpha (Homo sapiens) (Q16665 whole entry, looked up): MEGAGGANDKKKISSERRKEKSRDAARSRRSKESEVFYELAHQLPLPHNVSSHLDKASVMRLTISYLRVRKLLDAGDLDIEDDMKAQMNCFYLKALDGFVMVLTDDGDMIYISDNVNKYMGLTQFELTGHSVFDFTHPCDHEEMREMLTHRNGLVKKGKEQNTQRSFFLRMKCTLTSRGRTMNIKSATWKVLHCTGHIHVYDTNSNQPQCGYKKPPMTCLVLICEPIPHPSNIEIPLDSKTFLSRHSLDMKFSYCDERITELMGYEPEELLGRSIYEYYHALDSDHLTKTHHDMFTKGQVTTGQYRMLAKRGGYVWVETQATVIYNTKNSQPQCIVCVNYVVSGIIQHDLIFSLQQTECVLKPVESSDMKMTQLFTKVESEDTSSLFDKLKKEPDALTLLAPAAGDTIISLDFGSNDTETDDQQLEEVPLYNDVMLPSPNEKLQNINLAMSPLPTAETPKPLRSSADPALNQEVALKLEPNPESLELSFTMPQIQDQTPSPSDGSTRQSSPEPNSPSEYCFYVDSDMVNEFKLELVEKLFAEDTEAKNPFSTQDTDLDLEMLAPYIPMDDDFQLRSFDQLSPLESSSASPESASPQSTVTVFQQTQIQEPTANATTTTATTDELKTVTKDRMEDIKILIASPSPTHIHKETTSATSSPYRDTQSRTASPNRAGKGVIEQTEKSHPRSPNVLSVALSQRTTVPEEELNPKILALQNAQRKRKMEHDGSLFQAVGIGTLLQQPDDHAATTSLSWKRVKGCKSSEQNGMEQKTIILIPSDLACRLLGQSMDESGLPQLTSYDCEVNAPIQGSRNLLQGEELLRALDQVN

Cc1ccc(N=C=O)cc1N=C=O
active: CYP4A11 (gene 1579) 20.8 µM | [2] 13.3 µM | [4] 50 µM | [7] 23 µM | [8] 50 µM | [9] 31.7 µM | [10] 50 µM | [11] 30.3 µM | [12] 50 µM | [15] 30.4 µM | [17] 68.7 µM
inactive: [1] | [3] | [5] | [6] | CYP3A5 (gene 1577) | [13] | [14] | [16] | HGF (gene 3082)

CC(C)COC(=O)c1ccccc1C(=O)OCC(C)C
inactive: all assays above

CN(C)C(=O)Nc1ccc(Cl)cc1
inactive: all assays above

CCCSC(=O)N(CCC)CCC
inactive: all assays above
